This passage reports inhibition results from PubChem BioAssay AID527 (NMMLSC, 2006).

Usually inhibition stands for the change of the read-out against control, counted positive when it falls.

The whole screen tested about 24,000 compounds, of which about 65 (0.3%) were called active. This is one part of a sample in which actives are shown more often than they occur.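 How the source made its calls: active means share of bacteria positive for the green fluorescent reporter and its mean brightness both inhibited by 50% or more; inactive means the rest, inconclusive results apart.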

This assay in a line: S. aureus quorum sensing inhibitors, primary screen, RNAIII-GFP reporter, flow cytometry (AID 527).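 Further: 0% = AIP-stimulated control and 100% = unstimulated bacteria without AIP.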 The following applies: S. aureus RN6390 RNAIII-GFP reporter, AIP-induced, flow cytometry 3 h, at 2 µM, stronger effect = higher value. On the technique in general: A flow cytometer gives signals particle by particle.
Setting [1] is: measured here: inhibition of GFP MFI.

Consider `COc1cc2[nH]c(=S)n(CCN3CCCCC3C)c(=O)c2cc1OC` (centres undefined), for which the inhibition was 2.3% (inactive). The inhibition under setting [1] was 17.7%.

On to `Cc1cccn2c(=O)c3cc(C(=O)NCc4ccccn4)n(C)c3nc12`, for which the inhibition was -3.5% (inactive). In addition, the inhibition under setting [1] is -9.7%.

On to `Cc1ccc(C(c2sc3nc(C)nn3c2O)N2CCN(c3ccc(F)cc3)CC2)cc1` (centres undefined), for which the inhibition is 1.8% (inactive). Moreover, under setting [1], the inhibition is -4.2%.

For `O=C(Nc1nccs1)C1CCCN1S(=O)(=O)c1cccc2cccnc12` (centres undefined), the inhibition was 10.8% (inactive). For the same compound, the inhibition under setting [1] was determined as 6.8%.

In the case of `O=C(Nc1ccncc1)c1cc2ccccc2o1`, the inhibition was 0% (inactive). Moreover, the inhibition under setting [1] amounted to 2.6%.

Regarding `CCN(CC)CCNC(=O)Cn1cnc2sc(C)c(S(=O)(=O)N3CCOCC3)c2c1=O`, the inhibition was -4.4% (inactive). Further, under setting [1], the inhibition stood at -7.2%.

As for `Cc1nc2ccc(S(=O)(=O)NCC(=O)NCCN3CCCCC3C)cc2s1` (centres undefined), the inhibition is -2.2% (inactive). In addition, the inhibition under setting [1] was -14.7%.

On to `CCOC(=O)N1CCN(C(=O)c2cnc3n(c2=O)CCS3)CC1`, for which the inhibition is -0.4% (inactive). For the same compound, the inhibition under setting [1] is 7.7%.

In the case of `CS(=O)(=O)N(Cc1nc2sc3c(c2c(=O)[nH]1)CCCC3)C1CCCCC1`, the inhibition was 0.3% (inactive). Under setting [1], the inhibition was -0.2%.

Consider `CCOC(=O)C1CCN(C(=O)C2CCN(S(=O)(=O)c3c(C)noc3C)CC2)CC1`, for which the inhibition was -1.5% (inactive). Under setting [1], the inhibition is -40%.

On to `COc1ccc(-c2noc(COc3ccc(Cl)c(C)c3)n2)cc1`, for which the inhibition is 0.3% (inactive). The inhibition under setting [1] is -1.9%.

Consider `Cc1ccc(C)c(N2CCN(C(=O)CCCCn3c(=O)[nH]c4ccccc4c3=O)CC2)c1`, for which the inhibition is 71.2% (active). The inhibition under setting [1] was 71.1%.

In the case of `Cn1c(C(=O)NCCN2CCc3ccccc3C2)cc2c(=O)[nH]c3ccccc3c21`, the inhibition is -1.3% (inactive). Also, under setting [1], the inhibition turned out to be -0.4%.

Regarding `COC(=O)c1ccc(NC(=O)C(C)N2C(=O)c3ccccc3C2=O)cc1` (centres undefined), the inhibition is -1.2% (inactive). The inhibition under setting [1] was -12.9%.

As for `Cc1ccc(-c2nc(CS(=O)CC(=O)N3CCN(c4ncccn4)CC3)c(C)o2)cc1` (centres undefined), the inhibition is -2.1% (inactive). Also, under setting [1], the inhibition was -1.4%.

On to `COC(=O)c1ccc(NC(=O)CSc2nnc(Cc3cccn3C)n2-c2ccc(F)cc2)cc1`, for which the inhibition was 0.7% (inactive). Under setting [1], the inhibition was 2.8%.

For the compound `O=C(c1ccccc1)c1ccc2nc(N3CCCCC3)c3nncn3c2c1`, the inhibition was -1.8% (inactive). For the same compound, the inhibition under setting [1] was found to be -34.9%.

As to `Cc1cc(=O)n2nc(N3CCCC3C(=O)NCCCN3CC(C)CC(C)C3)sc2n1` (centres undefined), the inhibition is 2.5% (inactive). Under setting [1], the inhibition was 17.6%.

In the case of `CCC1=C(C(=O)OC)C(c2cc(OC)ccc2OC)C(C#N)=C(N)O1` (centres undefined), the inhibition is -0.3% (inactive). In addition, the inhibition under setting [1] is 1.1%.

Turning to `COc1ccc(N2CCN(CCNC(=O)c3nnc(Cc4c(F)cccc4Cl)o3)CC2)cc1`, the inhibition is -1.4% (inactive). The inhibition under setting [1] is -14%.

Consider `CCCn1c(C(O)c2ccc(OCC)cc2)nc2ccccc21` (centres undefined), for which the inhibition was -2.6% (inactive). In addition, the inhibition under setting [1] is -8.7%.

As for `CCOC(=O)CSc1nnc(CNC(=O)c2cccs2)n1-c1cc(OC)ccc1OC`, the inhibition was 1.2% (inactive). Besides, the inhibition under setting [1] is 29.5%.

Regarding `CCC(=O)c1ccc(OCC(O)CN2C(=O)NC(C)(C)C2=O)cc1` (centres undefined), the inhibition is -0.8% (inactive). For the same compound, the inhibition under setting [1] was -2.7%.

As for `CCC(=O)N1CCN=C1SCc1ccc(F)cc1`, the inhibition was 1.7% (inactive). In addition, the inhibition under setting [1] was 7.4%.

`COc1ccc(-c2c(C)nn3c(N4CCC(C(=O)N5CCCCC5)CC4)cc(C)nc23)cc1OC`: the inhibition is -3.5% (inactive). The inhibition under setting [1] was determined as -8.8%.

For `O=C(CCOc1ccccc1)NCc1ccccc1`, the inhibition is 1.7% (inactive). Besides, the inhibition under setting [1] was 8.4%.

`CCn1cc(C(=O)N2CC=C(c3ccccc3)CC2)c(=O)c2ccc(C)nc21`: the inhibition is 17.2% (inactive). The inhibition under setting [1] turned out to be 30.6%.

For `CCn1cc(C(=O)NCC2CCCO2)c(=O)c2cc(S(=O)(=O)N3CCCCC3)ccc21` (centres undefined), the inhibition is -8.4% (inactive). Further, the inhibition under setting [1] was -14.4%.

For the compound `CC1CCN(c2oc(-c3ccccc3F)nc2C#N)CC1`, the inhibition is 0.5% (inactive). Moreover, the inhibition under setting [1] is 3.2%.

Turning to `c1ccc(-c2cn3cccnc3n2)cc1`, the inhibition was -2.7% (inactive). Also, under setting [1], the inhibition is -34.3%.

As for `COCCNC(=S)c1ccc(OC)cc1`, the inhibition was -3.4% (inactive). Moreover, the inhibition under setting [1] is -6.1%.

With `COc1ccccc1-c1cc(C(=O)NCCCn2ccnc2)no1`, the inhibition was 0.6% (inactive). Also, the inhibition under setting [1] is 11.9%.

In the case of `CCOc1ccc(-c2nnn(CC(=O)N3CCN(c4ccc(F)cc4)CC3)n2)cc1OCC`, the inhibition was 0.7% (inactive). In addition, the inhibition under setting [1] turned out to be 1.3%.

As to `CN1CCN(S(=O)(=O)c2ccc3[nH]cc(C(=O)O)c(=O)c3c2)CC1`, the inhibition is -2.2% (inactive). Further, the inhibition under setting [1] was -22.7%.

`Cc1ccccc1NC(=O)c1ccccc1`: the inhibition is -2.3% (inactive). Moreover, under setting [1], the inhibition is -11.3%.

As to `COc1ccc(NC(=O)c2c(SC)nsc2SC)cc1`, the inhibition is 67.4% (active). For the same compound, under setting [1], the inhibition came out at 74.3%.

As to `CC(C)(C)c1ccc(C(=O)NCCC(=O)NCc2ccco2)cc1`, the inhibition is -2.6% (inactive). The inhibition under setting [1] is 1.1%.

Consider `Cc1cc(C)c2c(n1)nn1c(N3CCOCC3)cc(C)nc21`, for which the inhibition was -1.1% (inactive). In addition, the inhibition under setting [1] worked out at 1.4%.

For `COC(=O)c1cc(C(=O)OC)cc(N2C(=O)CC(N3CCN(c4ccccc4)CC3)C2=O)c1` (centres undefined), the inhibition is 5.6% (inactive). Further, the inhibition under setting [1] worked out at 38.5%.

`COC(=O)Nc1ccc(S(=O)(=O)N(C)CC(F)(F)C(F)F)cc1`: the inhibition was -3.8% (inactive). Further, the inhibition under setting [1] turned out to be -5.8%.

With `CC(C)(C)C(=O)CCN1C(=O)C2(OCCO2)c2ccccc21`, the inhibition was -2.2% (inactive). In addition, the inhibition under setting [1] is -21.9%.

On to `Nc1scc(-c2ccncc2)c1Cl`, for which the inhibition was 0.4% (inactive). In addition, the inhibition under setting [1] was 15.1%.
